Compound activity: PubChem, National Center for Advancing Translational Sciences (NCATS)
Vaccinia mCherry – vaccinia inhibition (mCherry reporter); Vaccinia virus mCherry reporter infection, fluorescence; Potency, µM (top dose mostly 36.5 µM), inactives show at the top dose activity change, negative = inhibition, hits mostly inhibitors; 0.63% of 310,000 active; AID 720579; calls by dose curve; tested in A549 cells; further: potency means the concentration at half of the fitted maximal effect; nearly all actives have a fitted effect of over 35% in size
Sm TGR block – blocks Schistosoma mansoni thioredoxin glutathione reductase; Q962Y6; purified TGR, DTNB reduction, TNB absorbance 405 nm; Potency, µM (doses to about 114 µM), for inactives: at the highest dose activity change, negative = inhibition, most hits filed as inhibitors; 3% of 360,000 active; further: potency means the concentration at half of the fitted maximal effect; nearly all actives have a fitted effect of over 60% in size
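First, TGR (20 nM dispensed) and NADPH were mixed with compound. Second, a 15 min room-temperature incubation followed. Third, further NADPH and then DTNB were added to start the reaction. Finally, TNB absorbance was monitored kinetically.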
HCV inh – HCV inhibition; Huh7.5.1 HCVcc-Cre infection, luciferase reporter, 44 h; Potency, µM (top dose mostly 41.8 µM), for inactives: at the top dose activity change, negative = inhibition, hits mostly inhibitors; 3.4% of 340,000 active; AID 651820; further: potency means the concentration at half of the fitted maximal effect
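A cell-based infection assay in which seeded cells (1,000 per well) receive test compound after 4 h, are inoculated with HCVcc-Cre at approximately 0.5 moi, and are incubated 44 h before luminescence detection.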
VACV Venus inh – vaccinia inhibition (Venus reporter); 0.46% of 330,000 active; AID 720580; Potency, µM (highest dose often 36.5 µM), for the others: top-dose activity change, negative = inhibition, actives largely listed as inhibitors; Vaccinia virus Venus reporter expression, fluorescence; calls by dose curve; tested in A549 cells; further: potency means the concentration at half of the fitted maximal effect; nearly all actives have a fitted effect of over 30% in size
HCMV inh – human cytomegalovirus inhibition; HFF cells, HCMV-luciferase reporter, 72 h; stronger effect = lower value; activity change, negative = inhibition, % at 57.5 µM; 4.5% of 410,000 active; in the data active means activity change below about -60%; inconclusive means no clear call, values can overlap the other calls; inactive means above about -39%
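Steps: HFFs plated, 16 h 37C; compounds added; HCMV-luciferase added to MOI 1 PFU/cell; 72 h 37C; OneGlo reagent, 5 min room temperature; luminescence read, normalized to controls.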
FMDV antiviral – foot and mouth disease virus antiviral activity | FMDV antiviral cell-based qHTS | Potency, µM (doses to about 57.9 µM), inactives show at the top dose activity change, negative = inhibition, actives largely listed as inhibitors | 1.2% of 410,000 active | AID 1159524; calls by dose curve; tested in HEK293T cells; further: read-out not given here; potency means the concentration at half of the fitted maximal effect; nearly all actives have a fitted effect of over 45% in size
Numbers without * were called inactive; ! = a repeat was not active; [ ] = remark or other dose. Hits are enriched below; roughly 9.3% of the tested compounds scored in any of these assays. Unless noted, the call rests on the fitted dose curve; in most records, active means well fitted curve in the direction sought with a large enough effect; inconclusive means small, poorly fitted or top-dose-only effect, or another doubt; inactive means no such curve, though single readings can be large; an effect the other way counts as inactive or inconclusive. On the % scale 0 is the no-effect control and ±100 the full control effect.

What do the screens show for `CC(=O)Nc1ccc(-c2csc(Nc3ccc(Cl)cn3)n2)cc1`?
Vaccinia mCherry: -29.6%; Sm TGR block: -3.1%; HCV inh: inconclusive; VACV Venus inh: inconclusive; HCMV inh: -61.1*; FMDV antiviral: 25.1µM*

What do the screens show for `CC(C)Cc1ccc(CN2CCCC(NC(=O)CCCN3CCCC3=O)C2)cc1` (stereo unspecified)?
Sm TGR block: -6.2%; HCV inh: 10.7%; HCMV inh: -37.3; FMDV antiviral: -28.5%

Results for O=S(=O)(NC1CCCCC1)c1cccs1 ?
Vaccinia mCherry: -22.2%; Sm TGR block: -0.8%; HCV inh: 22.7%; VACV Venus inh: 2.2%; HCMV inh: -11.6; FMDV antiviral: 31.3%

How did Cn1ncc(Cl)c1C(=O)N1CCN(c2ccc(Cl)c(Cl)c2)CC1 do in these assays?
Vaccinia mCherry: -14.4%; Sm TGR block: -1.8%; HCV inh: -22.8%; VACV Venus inh: -14.2%; HCMV inh: 0.8; FMDV antiviral: 28.2µM*

What do the screens show for `N#CCCn1c(=O)c(-c2ccc(Cl)cc2)nc2cnc(N3CCOCC3)nc21`?
FMDV antiviral: 0.5%

What do the screens show for `Cc1ccc(S(=O)(=O)N2CCCCC2)cc1NC(=O)Cn1cnnn1`?
Sm TGR block: 15.4%; HCV inh: 26.8%; HCMV inh: -6.0; FMDV antiviral: -14.8%

How did COCCCNC(=O)c1ccc(-n2c(-c3ccccc3)cc3c2CCCC3)cc1 do in these assays?
Vaccinia mCherry: -3.6%; Sm TGR block: 1.1%; VACV Venus inh: -9.1%; HCMV inh: 16.1; FMDV antiviral: 0.0%

Results for Cc1nn(-c2ccccc2)c2sc(C(=O)NC3CCCCC3)cc12 ?
Vaccinia mCherry: inactive; Sm TGR block: -7.7%; HCV inh: 2.51µM*; VACV Venus inh: -15.8%; HCMV inh: -15.0

How did COc1ccc(CNc2nc(-c3ccco3)nn2C(=O)c2ccccc2C)cc1 do in these assays?
Vaccinia mCherry: -17.5%; Sm TGR block: -0.4%; VACV Venus inh: -16.0%; HCMV inh: 71.6; FMDV antiviral: 34.2%

Results for CCCc1c(-c2ccc(F)cc2)ncn1CCc1ccccc1OC ?
Vaccinia mCherry: -25.5%; VACV Venus inh: inconclusive; HCMV inh: -39.6; FMDV antiviral: inconclusive

What do the screens show for `Cc1ccc(SC[C@H](Cc2ccccc2)N2CCN(CC(C)C)CCC2=O)cc1`?
Vaccinia mCherry: -22.8%; Sm TGR block: 25.1µM*; HCV inh: -21.5%; VACV Venus inh: -19.7%; HCMV inh: 55.2; FMDV antiviral: 0.0%

Results for C/C(=N\NC(=O)c1cccc(Br)c1)c1ccccn1 ?
Vaccinia mCherry: inconclusive; Sm TGR block: 0.2%; HCV inh: inconclusive; VACV Venus inh: inconclusive; HCMV inh: -102.6*; FMDV antiviral: 26.6%

Results for COC(=O)N1C(=O)[C@@](c2ccccc2)(C2CCCCC2)N1C(=O)OC ?
Vaccinia mCherry: inconclusive; Sm TGR block: 12.6µM*; HCV inh: 9.1%; VACV Venus inh: inconclusive; HCMV inh: 128.5; FMDV antiviral: inconclusive

What do the screens show for `Cc1ccc(-n2cccn2)c(CN2CCCC(C(=O)c3ccc4c(c3)OCO4)C2)c1` (stereo unspecified)?
Vaccinia mCherry: inactive; Sm TGR block: 3.8%; HCV inh: inconclusive; VACV Venus inh: -17.1%; HCMV inh: -73.1*; FMDV antiviral: -22.6%

Results for COC(=O)c1c(-c2ccc(Cl)cc2)noc1N1CCN(c2cccc(OC)c2)CC1 ?
Vaccinia mCherry: -10.6%; Sm TGR block: -4.2%; VACV Venus inh: -22.7%; HCMV inh: -71.7*; FMDV antiviral: inconclusive

Results for Cc1cc(C)c(S(=O)(=O)Nc2ccc3c(c2)CCC3)c(C)c1 ?
Vaccinia mCherry: inactive; Sm TGR block: 9.0%; HCV inh: 11.2µM*; VACV Venus inh: -16.3%; HCMV inh: -84.9*; FMDV antiviral: 80.2%

How did COc1cccc(CNC(=O)c2ccc(C)c(S(=O)(=O)N3CCCCC3)c2)c1 do in these assays?
Vaccinia mCherry: inconclusive; Sm TGR block: -0.2%; HCV inh: 10µM*; VACV Venus inh: -25.0%; HCMV inh: -22.2; FMDV antiviral: inconclusive

Results for Cc1ccc(C)c(C(=O)OCC(=O)Nc2cccc(S(=O)(=O)N3CCCCC3)c2)c1 ?
Sm TGR block: -0.7%; HCV inh: 10µM*; HCMV inh: inconclusive; FMDV antiviral: inconclusive

Results for CCCN(C(=O)Cn1nc(Cc2cccnc2)c2ccccc2c1=O)c1ccc(C(C)C)cc1 ?
Vaccinia mCherry: -12.8%; Sm TGR block: -11.0%; VACV Venus inh: -10.5%; HCMV inh: -63.2*; FMDV antiviral: -16.3%

What do the screens show for `NC1(C(=O)O)CSSC1`?
Vaccinia mCherry: inconclusive; HCV inh: inconclusive; VACV Venus inh: inconclusive; HCMV inh: -79.8*; FMDV antiviral: -0.8%

How did O=C(COc1ccc(Cl)cc1)N1CCCC1 do in these assays?
Vaccinia mCherry: -10.0%; Sm TGR block: -23.1%; HCV inh: 3.4%; VACV Venus inh: -8.4%; HCMV inh: 40.0; FMDV antiviral: 20.9%

What do the screens show for `CCN(CC(=O)Nc1ccc(OC)c(OC)c1)S(=O)(=O)c1ccc(C)cc1`?
Sm TGR block: 3.6%; HCV inh: inconclusive; VACV Venus inh: -11.7%; HCMV inh: -33.4; FMDV antiviral: 12.6µM*

What do the screens show for `Cc1cccc(OC(=O)NCCOC(=O)N(O)c2ccc(Cl)cc2)c1`?
Vaccinia mCherry: -19.7%; Sm TGR block: -1.1%; HCV inh: 26.1%; VACV Venus inh: -20.8%; HCMV inh: -29.2; FMDV antiviral: 0.0%

Results for COc1ccc(C(=O)O)cc1NC(=S)NC(=O)c1ccc(-c2ccc(Cl)cc2)o1 ?
Vaccinia mCherry: inactive; Sm TGR block: 28.2µM*; HCV inh: 9.7%; VACV Venus inh: 1.4%; HCMV inh: -38.9; FMDV antiviral: -27.4%

What do the screens show for `Cc1nn(-c2ccccc2Cl)c(Cl)c1/C=N/Nc1cccc(C(=O)O)c1`?
Vaccinia mCherry: -2.6%; Sm TGR block: -20.2%; HCV inh: 29.1%; VACV Venus inh: -19.0%; HCMV inh: 150.9; FMDV antiviral: 7.08µM*

What do the screens show for `CC/C(CC(c1ccccc1)c1c(O)c2ccccc2oc1=O)=N\NC(N)=S` (stereo unspecified)?
Vaccinia mCherry: 14.1µM*; Sm TGR block: 4.2%; HCV inh: -3.1%; VACV Venus inh: inconclusive; HCMV inh: -5.6; FMDV antiviral: 29.3%
